From paper PMC4336329 (PLoS ONE, 2015)
The whole screen tested about 310,000 compounds, of which about 14,000 (4.5%) showed an effect of 50% or more. The effect is printed as a negative number. For the sample, strong results were picked, then their nearest neighbours and some compounds at random.

target: human ether-à-go-go-related gene (hERG) potassium channel (human, UniProt Q12809); test: primary screen, population patch clamp on CHO cells stably expressing hERG; higher = less effect of the substance
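Note: peak tail current of the secondary pulse compared with the same well before compound.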

Chain of human ether-à-go-go-related gene (hERG) potassium channel (Q12809 whole entry, looked up): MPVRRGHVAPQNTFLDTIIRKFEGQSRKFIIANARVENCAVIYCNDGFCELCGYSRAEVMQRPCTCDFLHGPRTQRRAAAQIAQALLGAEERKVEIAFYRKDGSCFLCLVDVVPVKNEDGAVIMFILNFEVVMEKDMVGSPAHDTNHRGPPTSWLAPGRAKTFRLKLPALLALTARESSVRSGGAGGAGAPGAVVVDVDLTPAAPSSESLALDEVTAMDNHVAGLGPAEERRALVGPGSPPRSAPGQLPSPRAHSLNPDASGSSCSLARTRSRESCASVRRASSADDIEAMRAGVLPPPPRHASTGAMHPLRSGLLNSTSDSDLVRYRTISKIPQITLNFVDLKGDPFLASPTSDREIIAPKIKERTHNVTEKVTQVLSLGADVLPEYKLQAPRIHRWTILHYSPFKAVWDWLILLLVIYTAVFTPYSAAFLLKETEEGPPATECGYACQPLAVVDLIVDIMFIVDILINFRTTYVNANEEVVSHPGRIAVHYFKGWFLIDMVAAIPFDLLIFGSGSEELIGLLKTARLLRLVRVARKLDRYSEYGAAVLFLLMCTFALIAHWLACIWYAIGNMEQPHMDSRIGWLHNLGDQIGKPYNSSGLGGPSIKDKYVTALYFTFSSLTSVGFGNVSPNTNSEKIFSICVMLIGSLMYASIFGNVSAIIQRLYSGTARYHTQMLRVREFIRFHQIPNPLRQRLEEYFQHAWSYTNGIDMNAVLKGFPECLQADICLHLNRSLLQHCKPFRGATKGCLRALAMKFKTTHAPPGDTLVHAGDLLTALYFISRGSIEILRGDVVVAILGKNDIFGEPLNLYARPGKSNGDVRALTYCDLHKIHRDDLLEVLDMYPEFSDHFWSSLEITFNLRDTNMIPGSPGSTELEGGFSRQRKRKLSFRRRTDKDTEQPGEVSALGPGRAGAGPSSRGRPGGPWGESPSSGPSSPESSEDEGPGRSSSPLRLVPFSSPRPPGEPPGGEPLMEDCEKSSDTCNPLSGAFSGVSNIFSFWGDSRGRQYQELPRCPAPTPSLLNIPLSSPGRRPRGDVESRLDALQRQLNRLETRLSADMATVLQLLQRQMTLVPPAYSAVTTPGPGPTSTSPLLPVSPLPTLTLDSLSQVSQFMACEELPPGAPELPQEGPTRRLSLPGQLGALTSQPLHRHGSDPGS

Structure (SMILES) | hERG current change (%, negative = inhibition) at 10uM
CCOC(=O)N1CCN(C(=O)Cn2cc3c(n2)CCCC3)CC1 | -72.4%
COc1nnc(-c2ccc(N3CCOCC3)c(NC(C)=O)c2)c2ccccc12 | -1.4%
O=C(CNC(=O)c1ccco1)OCc1c(F)cccc1Cl | -5.42%
CCSCCc1nnc(NC(=O)Nc2cccc(C(F)(F)F)c2)s1 | 15.2%
COc1ccc(-n2c(C)c(C)c3c(NCCN(C)C)ncnc32)cc1 | -32.4%
Cl.OCCNCc1ccc(OCc2ccc(Cl)cc2Cl)cc1 | -45.8%
COc1ccc(CCC(C)NCc2ccccc2OC)cc1 (stereo not shown) | -40.4%
O=C(CSc1nc(O)cc(=O)[nH]1)N1c2ccccc2Sc2ccccc21 | 8.9%
Cc1cccc(C)c1NC(=O)C(c1cccs1)N(Cc1ccco1)C(=O)Cn1nnc2ccccc21 (stereo not shown) | 14.4%
COc1ccc(-c2cc(C#N)nc(N3CCN(C)CC3)n2)cc1 | -42.5%
Cn1nnnc1SCC(=O)Nc1ccc(N2CCOCC2)cc1 | 5.57%
Cc1ccc(N2CC(C(=O)NCCc3ccc(S(N)(=O)=O)cc3)CC2=O)cc1 (stereo not shown) | 22.5%
CC(C)Cn1cnc2c1c(=O)n(C)c(=O)n2C | 27.8%
Cc1ccc(S(=O)(=O)N2CCOCC2)cc1C(=O)OCCOc1cccc(Cl)c1 | -9.45%
CCCC(=O)N1CCN(c2nc3ccccc3s2)CC1 | -24.7%
COc1ccc(NC(=O)C/C(C)=N/NC(=O)COc2ccc(OC)cc2)cc1 | -18.8%
COc1ccc([C@H]2CC(=O)C=C(c3cccc(CO)c3)C2)cc1OC | -63.6%
Cc1cnc(CN2CCc3c([nH]c4ccccc34)C2C2CCCCC2)[nH]1 (stereo not shown) | -62.6%
Cc1ccc(-c2nnc3n2N=C(c2ccc(Br)cc2)CS3)cc1 | -1.26%
CCOC(=O)N1CCN(C(=O)c2cc3cc(Br)ccc3oc2=O)CC1 | -17.7%
C/C(=N\O)C(C)(C)Nc1ccccc1F | 4.26%
Cc1ccc(C)c(C(=O)NC(C)c2ccc(-n3ccnc3)cc2)c1 (stereo not shown) | -62.4%
Cn1c(=O)n(C)c2cc(NC(=O)COc3ccc(Cl)cc3)ccc21 | -59.4%
Cc1ccc(N(CC(=O)N2CCN(c3ccc(F)cc3)CC2)S(=O)(=O)c2c(C)noc2C)cc1 | -39.5%
O=S(=O)(Nc1ncccn1)c1ccc(NS(=O)(=O)c2cc(Cl)ccc2Cl)cc1 | 31.6%
O=C(C[n+]1ccc(C(=O)N/N=C/c2ccc(Br)cc2)cc1)c1ccccc1.[Br-] | -63.6%

Structure (SMILES) | hERG current change (%, negative = inhibition) at 10uM
Cc1ccc2c(c1)C1CN(C)CCC1N2C(=O)c1cccc(S(=O)(=O)N2CC(C)CC(C)C2)c1.Cl (stereo not shown) | -44.8%
Cc1n[nH]c(C)c1S(=O)(=O)N(C)Cc1ccco1 | 2.13%
O=[N+]([O-])c1ccc(N2CCN(S(=O)(=O)c3ccc(Cl)cc3)CC2)cc1NCc1cccnc1 | 2.59%
OCCC1CN(Cc2ccc(C(F)(F)F)cc2)CCN1Cc1ccccc1 (stereo not shown) | -56.8%
O=C(CN1CCN(S(=O)(=O)c2ccc(F)cc2)CC1)Nc1ccc(F)cc1F | -60.3%
CCCCn1c(O)c(C(C)=NCCc2c[nH]c3ccccc23)c(=O)[nH]c1=O | -16%
Cc1ccc(C(=O)NC2CCN(C(=O)Nc3ccc(F)cc3)CC2)cc1 | 1.24%
COCCNC(=O)C(c1ccc(O)cc1)N(Cc1ccco1)C(=O)CCC(=O)Nc1ccccn1 (stereo not shown) | 23.8%
COc1ccc(-c2csc(NC(=O)c3ccc(C(C)(C)C)cc3)c2C(=O)O)cc1 | 24.9%
Cc1ccc(S(=O)(=O)CCC(=O)NCc2ccc(Cl)cc2)cc1 | -3.96%
COc1ccc(Br)cc1CN1CCCC(C(=O)N2CCCCCC2)C1.O=C(O)C(=O)O (stereo not shown) | -62.4%
O=C(NCCc1ccccc1Cl)C1CCC(=O)N(CCCc2ccccc2)C1 (stereo not shown) | -34.1%
O=C(Cc1csc(NC(=O)Nc2ccc(Cl)cc2)n1)NCc1ccccn1 | -44.7%
Cc1ccc(Cl)cc1N1CCN(C(=O)C2CCN(S(=O)(=O)c3cccnc3)CC2)CC1 | -46%
CCCC(=O)N1CCN(c2nc3ccc(Cl)cc3s2)CC1 | -70.2%
COc1ccc(-n2nc(C(=O)NCC(=O)NC3CCCCCC3)c3ccccc3c2=O)c(OC)c1 | 11.1%
CCOC(=O)Cc1csc(NS(=O)(=O)c2ccc([N+](=O)[O-])cc2)n1 | 7.89%
O=S(=O)(Nc1ccc(N2CCOCC2)cc1)c1ccc2ccccc2c1 | 3.3%
CCOc1ccc(NC(=O)C2CCCN(C(=O)Nc3ccccc3)C2)cc1 (stereo not shown) | 2.35%
C[C@@H]1CC=C[C@H]2[C@H]1C(=O)N(Cc1ccccc1)[C@H]2c1ccc(/C=C/c2ccccc2)cc1F | 4.34%
O=c1cc(CN2CCOCC2)c2cc(Cl)ccc2o1 | -0.546%
Cn1c2c(c(=O)n(C)c1=O)C(c1cc3c(cc1Br)OCO3)CC(=O)N2 (stereo not shown) | 3.46%
CCOc1cc(C(=O)Nc2ccc3c4c(cccc24)C(=O)N3CC)cc(OCC)c1OCC | -5.15%
O=C(CCN1CCc2ccccc2C1)Nc1ccccc1 | -24.2%
C=CCn1c(SCC(=O)N(C)C2CCS(=O)(=O)C2)nc2ccccc2c1=O (stereo not shown) | -50%
Nc1c2c(nc3sc4c(c13)CCCC4)CCCC2 | -70.4%
